# Reference: PubChem BioAssay (NCATS)
# Results filed as inconclusive are left out. Activity calls are given as the source filed them. Unless noted, the call rests on the fitted dose curve; in most records, active means well fitted inhibition curve with a large enough effect; inconclusive means small, poorly fitted or top-dose-only effect; inactive means flat fitted curve, though single readings scatter.
# What was measured:
# [1] = qHTS drug screen for cell cycle checkpoint inhibitors in PARPi-resistant BRCA-mutant ovarian cancer cell lines. (AID 1963452; calls by dose curve; further: potency means the concentration at half of the fitted maximal effect); conditions: PEO1/OlaR viability, CellTiter-Glo luminescence, 96 h; for Z-AUC: stronger effect = lower value
# Summary of the method: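 PEO1, PEO4 and PEO1/OlaR ovarian cancer cells, 600 per well, exposed 96 h at 37C to a dilution series. Viability read by CellTiter-Glo luminescence, normalized to DMSO and empty wells; activity summarized as Z-AUC.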
# 3D7 = experiment: qHTS profiling for inhibitors of Plasmodium falciparum proliferation (AID 504749);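 further: 0% = DMSO vehicle and full inhibition = artemisinin control; nearly all actives have a fitted effect of over 60% in size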; conditions: P. falciparum in erythrocytes, SYBR Green DNA, 72 h; series mostly up to 28.7 µM
# Summary of the method: (§1)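 In a 72 h erythrocytic culture (37 C, humidified, 5% CO2) at 2.5% hematocrit and 0.3% starting parasitemia, compounds were tested; SYBR Green I in detergent lysis buffer stained parasite DNA overnight.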
# 7G8 = experiment: as above; conditions: P. falciparum in erythrocytes, SYBR Green DNA, 72 h; series mostly up to 28.7 µM
# Summary of the method: as §1
# AA1029 = experiment: as above; conditions: P. falciparum in erythrocytes, SYBR Green DNA, 72 h; series mostly up to 28.7 µM
# Summary of the method: as §1
# AS120 = experiment: as above; conditions: P. falciparum in erythrocytes, SYBR Green DNA, 72 h; series mostly up to 28.7 µM
# Summary of the method: as §1
# ATS189 = experiment: as above; conditions: P. falciparum in erythrocytes, SYBR Green DNA, 72 h; series mostly up to 28.7 µM
# Summary of the method: as §1
# C2A = experiment: as above; conditions: P. falciparum in erythrocytes, SYBR Green DNA, 72 h; series mostly up to 28.7 µM
# Summary of the method: as §1
# [2] = qHTS for identification of novel therapeutic agents for treatment of microphthalmiaassociated transcription factor (MiT) renal cell carcinoma (RCC) (AID 1963991; calls by dose curve; further: potency means the concentration at half of the fitted maximal effect); conditions: CellTiter-Glo, 48 h; for z-score: stronger effect = lower value; for Potency: active = Z-AUC below -0.8 in all three lines
# Summary of the method: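 Curves over 11 concentrations were fitted to CellTiter-Glo luminescence, scaled between empty wells (0%) and DMSO (100%) viability. Cells were UOK109, UOK124 and UOK145 TFE3-fusion RCC lines at 500/well, exposed 48 hours at 37 C.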
# [3] = measured here: PEO1 parental Z-AUC
# [4] = TFE3-RCC UOK109 viability, measured here: UOK109 Z-AUC
# [5] = TFE3-RCC viability, measured here: UOK124 Z-AUC
# [6] = TFE3-RCC viability, measured here: UOK145 Z-AUC
smiles,measurement,setting,value
COc1ccc([C@@H]2CNC(=O)C2)cc1OC1CCCC1,Z-AUC,[1],-0.0996 (inactive)
same,Z-AUC,[1]; [3],-0.168
same,Z-AUC,[1]; measured here: PEO4 Z-AUC,0.0398
same,Potency,3D7,inactive
same,Potency,7G8,inactive
same,Potency,AA1029,inactive
same,Potency,AS120,inactive
same,Potency,ATS189,inactive
same,Potency,C2A,inactive
N[C@H]1CN(c2c(F)cc3c(=O)c(C(=O)O)cn(C4C[C@@H]4F)c3c2Cl)CC12CC2 (stereo not given in full),z-score,[2]; [4],0.717
same,z-score,[2]; [5],1.4
same,z-score,[2]; [6],-0.145
CC(C)(O)[C@H]1CC[C@@](C)([C@H]2[C@@H](O)C[C@@]3(C)[C@@H]4C[C@H](O[C@@H]5O[C@H](CO)[C@@H](O)[C@H](O)[C@@H]5O)[C@H]5C(C)(C)[C@@H](O[C@@H]6OC[C@@H](O)[C@H](O)[C@@H]6O)CC[C@@]56C[C@@]46CC[C@]23C)O1,z-score,[2]; [4],0.913
same,z-score,[2]; [5],0.41
same,z-score,[2]; [6],0.699
CC(C)(C)[C@H](NC(=O)c1ccc(N)c(Cl)c1)C(=O)N1CCC[C@@H]1C(=O)N[C@H](C#N)CC(=O)O,z-score,[2]; [4],1.53
same,z-score,[2]; [5],2.68
same,z-score,[2]; [6],2.13
COc1ccc(C=Cc2cc(OC)c(OC)c(OC)c2)cc1NC(=O)[C@H](N)CO,Potency,[1],54.9 nM (active)
same,Z-AUC,[1]; [3],-1.39
same,Z-AUC,[1]; measured here: PEO4 Z-AUC,-1.42
same,Potency,[2]; TFE3-RCC UOK109 viability,10.5 nM (active)
same,z-score,[2]; [4],-2.33
same,z-score,[2]; [5],-3.86
same,z-score,[2]; [6],-1.55
CC[C@H](CC[C@@H](C)[C@H]1CC[C@H]2[C@@H]3CC=C4C[C@@H](O)CC[C@]4(C)[C@@H]3CC[C@]12C)C(C)C,z-score,[2]; [4],0.368
same,z-score,[2]; [5],0.916
same,z-score,[2]; [6],0.197
CC1(C)[C@H](O[C@H]2O[C@H](C(=O)O)[C@@H](O)[C@H](O)[C@H]2O[C@@H]2O[C@H](C(=O)O)[C@@H](O)[C@H](O)[C@H]2O)CC[C@@]2(C)[C@H]1CC[C@]1(C)[C@H]2C(=O)C=C2[C@H]3C[C@@](C)(C(=O)O)CC[C@]3(C)CC[C@]21C,z-score,[2]; [4],0.831
same,z-score,[2]; [5],0.728
same,z-score,[2]; [6],0.774
NC[C@H]1O[C@H](O[C@H]2[C@@H](O)[C@@H](O[C@H]3O[C@H](CO)[C@@H](O)[C@H](N)[C@@H]3O)[C@H](N)C[C@@H]2N)[C@H](N)C[C@H]1O,z-score,[2]; [4],2.03
same,z-score,[2]; [5],0.18
same,z-score,[2]; [6],1.86
COC1=C(OC)C(=O)C(CC=C(C)CCC=C(C)CCC=C(C)CCC=C(C)CCC=C(C)CCC=C(C)CCC=C(C)CCC=C(C)CCC=C(C)CCC=C(C)C)=C(C)C1=O,z-score,[2]; [4],0.576
same,z-score,[2]; [5],0.211
same,z-score,[2]; [6],0.661
C=C1CCC2[C@](C)(CO)C(O)CC[C@]2(C)C1CC=C1C(=O)OCC1O (stereo not given in full),z-score,[2]; [4],0.432
same,z-score,[2]; [5],-0.457
same,z-score,[2]; [6],1.09
C[C@]12CCC(=O)C=C1[C@@H]1CC1[C@H]1[C@H]3[C@@H]4C[C@H]4[C@@]4(CCC(=O)O4)[C@@]3(C)CC[C@H]12 (stereo not given in full),z-score,[2]; [4],0.661
same,z-score,[2]; [5],0.572
same,z-score,[2]; [6],-2.84
CN[C@H](CC(C)C)C(=O)N[C@H]1C(=O)N[C@@H](CC(N)=O)C(=O)N[C@@H]2C(=O)N[C@H]3C(=O)N[C@H](C(=O)N[C@H](C(=O)O)c4cc(O)cc(O)c4-c4cc3ccc4O)[C@H](O)c3ccc(c(Cl)c3)Oc3cc2cc(c3O[C@@H]2O[C@H](CO)[C@@H](O)[C@H](O)[C@@H]2O[C@H]2C[C@](C)(N)[C@H](O)[C@H](C)O2)Oc2ccc(cc2Cl)[C@H]1O,z-score,[2]; [4],0.508
same,z-score,[2]; [5],0.868
same,z-score,[2]; [6],0.133
C#C[C@]1(O)CC[C@@H]2[C@@H]3CCC4=CC(=O)CC[C@@H]4[C@H]3CC[C@@]21CC,z-score,[2]; [4],0.12
same,z-score,[2]; [5],-0.0153
same,z-score,[2]; [6],-0.174
C[C@@H]1[C@H](C)CC[C@]2(C(=O)O)CC[C@]3(C)C(=CC[C@@H]4[C@@]5(C)C[C@@H](O)[C@H](O)[C@@](C)(CO)[C@H]5CC[C@]43C)[C@@H]12,z-score,[2]; [4],0.114
same,z-score,[2]; [5],0.271
same,z-score,[2]; [6],0.0304
CC(C)OC(=O)[C@H](C)N[P@](=O)(OC[C@H]1O[C@@H](n2ccc(=O)[nH]c2=O)[C@](C)(F)[C@H]1O)Oc1ccccc1,z-score,[2]; [4],0.488
same,z-score,[2]; [5],1.3
same,z-score,[2]; [6],0.519
O=C(C=CC=Cc1ccc2c(c1)OCO2)N1CCCCC1,z-score,[2]; [4],0.531
same,z-score,[2]; [5],0.306
same,z-score,[2]; [6],0.432
Cc1onc(-c2ccccc2)c1C(=O)N[C@@H]1C(=O)N2[C@@H](C(=O)O)C(C)(C)S[C@@H]12,z-score,[2]; [4],2.05
same,z-score,[2]; [5],0.727
same,z-score,[2]; [6],1.83
OCCN1C[C@H](O)[C@@H](O)[C@H](O)[C@@H]1CO,z-score,[2]; [4],0.705
same,z-score,[2]; [5],0.522
same,z-score,[2]; [6],1.03
CC[C@H]1OC(=O)[C@H](C)[C@@H](O[C@H]2C[C@@](C)(OC)[C@@H](O)[C@H](C)O2)[C@H](C)[C@@H](O[C@@H]2O[C@@H](C)C[C@H](N(C)C)[C@@H]2O)[C@](C)(O)C[C@@H](C)C(=O)[C@H](C)[C@@H](O)[C@]1(C)O,z-score,[2]; [4],0.677
same,z-score,[2]; [5],0.444
same,z-score,[2]; [6],0.443
Nc1nc(=O)n([C@H]2CSC(CO)O2)cc1F (stereo not given in full),z-score,[2]; [4],0.159
same,z-score,[2]; [5],0.427
same,z-score,[2]; [6],0.298
C[C@]12C=CC(=O)N[C@@H]1CC[C@H]1[C@H]3CC[C@@H](C(=O)Nc4cc(C(F)(F)F)ccc4C(F)(F)F)[C@@]3(C)CC[C@@H]12,z-score,[2]; [4],0.94
same,z-score,[2]; [5],0.86
same,z-score,[2]; [6],0.116
O=C(C=Cc1ccc(CN(CCO)CCc2c[nH]c3ccccc23)cc1)NO,Potency,[2]; TFE3-RCC UOK109 viability,590 nM (active)
same,z-score,[2]; [4],-1.47
same,z-score,[2]; [5],-3.24
same,z-score,[2]; [6],-1.37
CC(=O)N1CCN(c2ccc(OCc3nn(C)c(C)c3-c3cccc4c(CCCOc5cccc6ccccc56)c(C(=O)O)n(Cc5cccnc5)c34)cc2)CC1,Potency,[2]; TFE3-RCC UOK109 viability,935 nM (active)
same,z-score,[2]; [4],-1.06
same,z-score,[2]; [5],-1.35
same,z-score,[2]; [6],-1.45
CC(=O)NC(CS)C(=O)O (stereo not given),z-score,[2]; [4],0.609
same,z-score,[2]; [5],0.0619
same,z-score,[2]; [6],0.159
COC(=O)[C@@H]1CC2=CC(=O)CC[C@]2(C)[C@@]23O[C@@H]2C[C@@]2(C)[C@H](CC[C@@]24CCC(=O)O4)[C@@H]13,z-score,[2]; [4],0.222
same,z-score,[2]; [5],0.454
same,z-score,[2]; [6],0.45
NC(=O)c1ncn([C@@H]2O[C@H](CO)[C@@H](O)[C@@H]2O)c1N,z-score,[2]; [4],0.684
same,z-score,[2]; [5],0.695
same,z-score,[2]; [6],0.605
